The values below come from PubChem BioAssay.

Each structure is given as a SMILES string. Values without a mark were called inactive. For some of these results: Entries with a potency or affinity are not part of this list. Active and inactive are the calls of the source. Unless noted, the rule behind the calls is not given here.

Test [1] in a line: antimalarial activity against Dd2 strain (AID 2302;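 active = growth inhibition above 50% at the single 2 µM test dose, taken to imply half-maximal potency below 2 µM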;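 note: 0% = DMSO untreated growth and 100% = chloroquine plus artemisinin killed control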). The following applies: P. falciparum Dd2 in RBCs, LDH growth readout, 72 h; at 2 µM; hits give high values.
The nature of test [2]: human hepatoma cell viability loss – ATP luminescence, cytotoxicity control for P. falciparum antimalarial project, primary screen (AID 2303;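 active = inhibition above 50%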;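 note: 0% = DMSO wells and 100% = digitonin-killed cells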). The note with it: HepG2 viability, 24-48 h, at 10 µM, hits give high values.
The target in test [3] is L-lactate dehydrogenase (Plasmodium falciparum (isolate CDC / Honduras)) (UniProt Q27743). Put plainly: PfLDH activity inhibition – cell lysate, 3D7 strain, counter-screen for P. falciparum growth inhibition project (AID 2304).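 Note: 0% = vehicle and 100% = reference inhibitor.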 The note with it: P. falciparum 3D7 crude extract, LDH APAD/NBT absorbance; at 2 µM; hits give high values. (In general: The purpose of a counterscreen is to sort out artefacts and off-target activity.)

Test [4] in a line: inhibition of 3D7 malaria parasite growth – strain 3D7 (AID 2306).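 Note: 0% = DMSO wells and 100% = chloroquine plus artemisinin control wells.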 The following applies: P. falciparum 3D7 erythrocytic growth, LDH absorbance, 72 h; at 2 µM; hits give high values.
Test [5] deals with Calcium-dependent protein kinase 1 (Plasmodium falciparum (isolate 3D7)) (UniProt P62344). Put plainly: PfCDPK1 kinase inhibitors, biochemical, TCAMS library (AID 1159585; cut-off not given, nearly all actives have IC50 up to about 0.98 µM;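 note: inhibitors leave more ATP so luminescence rises with inhibition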). The note with it: recombinant PfCDPK1, Kinase-Glo ATP depletion luminescence. In general terms: Kinase-Glo reads ATP consumption through a luciferase reaction.
Test [6] addresses Plasmodium falciparum protein kinase 6 (PK6, PF3D7_1337100) (UniProt Q8IDW1). Put plainly: PfPK6 kinase inhibitors, biochemical, TCAMS library (AID 1159586). The note with it: recombinant PfPK6, Kinase-Glo ATP depletion luminescence.
The target in test [7] is Protein kinase 7 (PK7), Plasmodium falciparum 3D7 (PF3D7_0213400) (UniProt Q7YTF7). Kind of test: inhibition of Plasmodium PK7 catalytic activity – biochemical, TCAMS antimalarial set, Kinase-Glo luminescence (AID 1159587). The note with it: recombinant PfPK7, Kinase-Glo ATP depletion luminescence.
Test [8] concerns the target Calcium-dependent protein kinase 4 (Plasmodium falciparum (isolate 3D7)) (UniProt Q8IBS5). Put plainly: PfCDPK4 kinase inhibitors, biochemical, TCAMS library (AID 1159588; cut-off not given, nearly all actives have IC50 up to about 0.91 µM). The note with it: recombinant PfCDPK4, Kinase-Glo ATP depletion luminescence.

Sequence of Calcium-dependent protein kinase 1 (Plasmodium falciparum (isolate 3D7)) (P62344 whole entry, looked up): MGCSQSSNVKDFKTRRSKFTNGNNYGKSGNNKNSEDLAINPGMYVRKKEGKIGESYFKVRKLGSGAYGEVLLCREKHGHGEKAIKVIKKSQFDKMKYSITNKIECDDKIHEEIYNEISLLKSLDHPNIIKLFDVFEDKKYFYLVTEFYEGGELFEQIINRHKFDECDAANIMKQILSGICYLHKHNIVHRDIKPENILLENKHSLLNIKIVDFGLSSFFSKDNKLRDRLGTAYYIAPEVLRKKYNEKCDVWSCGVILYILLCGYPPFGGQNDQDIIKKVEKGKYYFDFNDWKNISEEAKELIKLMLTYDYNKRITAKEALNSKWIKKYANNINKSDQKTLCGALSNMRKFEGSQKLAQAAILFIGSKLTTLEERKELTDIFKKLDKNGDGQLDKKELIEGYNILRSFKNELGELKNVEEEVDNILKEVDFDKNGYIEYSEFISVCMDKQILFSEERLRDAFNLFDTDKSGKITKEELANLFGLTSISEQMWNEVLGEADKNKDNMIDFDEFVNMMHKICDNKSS
Sequence of L-lactate dehydrogenase (Plasmodium falciparum (isolate CDC / Honduras)) (Q27743 whole entry, looked up): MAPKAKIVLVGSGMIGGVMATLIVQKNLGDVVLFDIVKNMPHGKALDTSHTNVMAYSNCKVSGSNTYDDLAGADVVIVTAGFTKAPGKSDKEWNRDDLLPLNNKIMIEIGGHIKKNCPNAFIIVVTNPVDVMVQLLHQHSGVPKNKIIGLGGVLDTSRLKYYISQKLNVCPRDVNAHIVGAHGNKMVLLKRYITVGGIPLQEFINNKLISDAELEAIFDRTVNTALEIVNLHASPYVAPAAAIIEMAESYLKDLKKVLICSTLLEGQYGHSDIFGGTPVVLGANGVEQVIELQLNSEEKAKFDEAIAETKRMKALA
Sequence of Protein kinase 7 (PK7), Plasmodium falciparum 3D7 (PF3D7_0213400) (Q7YTF7 1-343): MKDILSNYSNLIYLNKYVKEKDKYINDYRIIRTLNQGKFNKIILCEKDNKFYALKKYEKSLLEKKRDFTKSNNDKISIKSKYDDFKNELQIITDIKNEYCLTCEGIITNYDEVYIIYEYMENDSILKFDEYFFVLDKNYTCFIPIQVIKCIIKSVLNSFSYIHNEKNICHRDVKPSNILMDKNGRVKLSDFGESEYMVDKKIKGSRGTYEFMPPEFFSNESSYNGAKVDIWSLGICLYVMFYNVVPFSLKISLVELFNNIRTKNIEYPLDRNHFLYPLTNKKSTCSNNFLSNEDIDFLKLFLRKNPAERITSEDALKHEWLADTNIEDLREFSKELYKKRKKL
Sequence of Calcium-dependent protein kinase 4 (Plasmodium falciparum (isolate 3D7)) (Q8IBS5 whole entry, looked up): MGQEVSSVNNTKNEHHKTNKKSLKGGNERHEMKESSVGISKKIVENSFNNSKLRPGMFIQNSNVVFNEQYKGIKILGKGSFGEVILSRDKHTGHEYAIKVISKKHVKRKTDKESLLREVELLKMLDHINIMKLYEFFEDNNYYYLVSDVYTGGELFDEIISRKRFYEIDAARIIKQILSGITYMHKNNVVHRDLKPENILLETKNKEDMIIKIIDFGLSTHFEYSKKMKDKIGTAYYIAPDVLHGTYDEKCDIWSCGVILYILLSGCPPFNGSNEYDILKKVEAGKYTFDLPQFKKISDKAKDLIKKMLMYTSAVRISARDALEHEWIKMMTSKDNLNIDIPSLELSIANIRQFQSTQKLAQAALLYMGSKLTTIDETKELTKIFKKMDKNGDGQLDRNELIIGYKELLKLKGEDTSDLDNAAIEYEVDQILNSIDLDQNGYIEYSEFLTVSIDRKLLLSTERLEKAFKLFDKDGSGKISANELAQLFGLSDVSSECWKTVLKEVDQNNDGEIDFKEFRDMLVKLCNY
Sequence of Plasmodium falciparum protein kinase 6 (PK6, PF3D7_1337100) (Q8IDW1 1-305): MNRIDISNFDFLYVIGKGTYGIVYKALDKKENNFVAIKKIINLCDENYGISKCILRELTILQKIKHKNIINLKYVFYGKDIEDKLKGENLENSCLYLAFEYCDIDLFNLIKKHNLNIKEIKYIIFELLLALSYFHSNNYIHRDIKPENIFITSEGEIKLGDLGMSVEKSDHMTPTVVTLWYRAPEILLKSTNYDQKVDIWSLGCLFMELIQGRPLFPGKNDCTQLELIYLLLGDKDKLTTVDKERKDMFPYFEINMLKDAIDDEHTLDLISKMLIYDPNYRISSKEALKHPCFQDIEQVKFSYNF

Consider `COc1ccc2c(ccc3c2ncc2c(=O)n(-c4ccccc4)[nH]c23)c1`, for which the growth inhibition was 92% (active) in test [1] and 95% (active) in test [4]. Further, the values for the inhibition in test [2] and in test [3] were -2% and 4%, respectively. In addition, the result in test [5], in test [6], in test [7] and in test [8] was inactive.
Take `CCCc1cc(Cc2cnc(N)nc2N)cc(CCC)c1OCCCCC(=O)OCC`: the growth inhibition in test [1] was -3%; in test [4] it was 93% (active). In addition, the inhibition in test [2] was 1%; in test [3] it was 4%. Further, the outcome in test [5], in test [6], in test [7] and in test [8] was inactive.
Consider `O=C(c1ccc(-c2ccc(-c3nc4ccccc4[nH]3)s2)cc1)N1CCCCC1CN1CCC(O)C1` (stereo not given), for which the figures for the growth inhibition in test [1] and in test [4] were 55% (active) and 84% (active), respectively. Besides, the inhibition was 18% in test [2] and 2% in test [3]. The result in test [5], in test [6], in test [7] and in test [8] was inactive.
As for `Cc1c(Br)cc2[nH]c(-c3ccc(C(=O)NC4CCN(Cc5ccccc5)CC4)cc3)nc2c1C`, the growth inhibition in test [1] was 98% (active); in test [4], 102% (active). The inhibition is 4% in test [2] and 1% in test [3]. Besides, the outcome in test [5], in test [6], in test [7] and in test [8] was inactive.
In the case of `COc1ccc(-c2csc3ncnc(Cl)c23)cc1OC`, the values for the growth inhibition in test [1] and in test [4] were 84% (active) and 93% (active), respectively. For the same molecule, the figures for the inhibition in test [2] and in test [3] were -25% and 4%, respectively. Besides, the result in test [5], in test [6], in test [7] and in test [8] was inactive.
With `Cc1c(-c2ccc3c(c2)C(NCCCN2CCCCC2)CC3)cnc(N)c1C` (stereo not given), the values for the growth inhibition in test [1] and in test [4] were 3% and 97% (active), respectively. Moreover, the inhibition was 4% in test [2] and -3% in test [3]. Moreover, the result in test [5], in test [6], in test [7] and in test [8] was inactive.
`O=C(Nc1ccc2nc(-c3ccccc3)[nH]c2c1)c1cc(-c2ccc3c(c2)OCCO3)n[nH]1`: the growth inhibition is 75% (active) in test [1] and 100% (active) in test [4]. The inhibition is 58% (active) in test [2] and -2% in test [3]. Further, the result in test [5], in test [6], in test [7] and in test [8] was inactive.
For the molecule `O=C(Nc1cccc(-c2cc(-c3c(Cl)cccc3Cl)no2)c1)c1cncc(-c2cccs2)c1`, the figures for the growth inhibition in test [1] and in test [4] were 39% and 91% (active), respectively. Moreover, the inhibition is -1% in test [2] and -2% in test [3]. In addition, the result in test [5], in test [6], in test [7] and in test [8] was inactive.
Regarding `COc1ccc(NC(=O)CCNc2ccnc(NCCc3ccc(F)cc3)n2)cc1`, the growth inhibition was 5% in test [1] and 94% (active) in test [4]. In addition, the inhibition is 4% in test [2] and -3% in test [3]. In addition, the result in test [5], in test [6], in test [7] and in test [8] was inactive.
With `NC(N)=Nc1ccc(OCCCCCOc2ccc(N=C(N)N)c(Cl)c2)cc1Cl`, the growth inhibition in test [1] and in test [4] was 92% (active) throughout. Further, the inhibition in test [2] was 18%; in test [3], 6%. For the same molecule, the outcome in test [5], in test [6], in test [7] and in test [8] was inactive.
For `C[C@@H](N)C#Cc1cc2c(Nc3ccc(OCc4cccc(F)c4)c(Cl)c3)ncnc2s1`, the growth inhibition in test [1] is 23%; in test [4] it was 89% (active). The inhibition in test [2] was 17%; in test [3] it was -5%. The result in test [5], in test [6], in test [7] and in test [8] was inactive.
Take `CCCC(=O)NC(c1ccc(C)cc1)c1ccc2cccnc2c1O` (stereo not given): the growth inhibition in test [1] was 45%; in test [4], 88% (active). Further, the inhibition in test [2] was 52% (active); in test [3], -4%. For the same molecule, the result in test [5], in test [6], in test [7] and in test [8] was inactive.
For the molecule `OCCN1CCN(Cc2cccc(-c3cccc(-c4nc5ccc(F)cc5[nH]4)c3)c2)CC1`, the growth inhibition was 99% (active) in test [1] and 102% (active) in test [4]. Besides, the inhibition in test [2] is 41%; in test [3], -2%. The outcome in test [5], in test [6], in test [7] and in test [8] was inactive.
For `CN(c1ccc(NC(=O)c2cccc(F)c2)cc1)C1CCCN(Cc2cccc(O)c2)C1` (stereo not given), the growth inhibition in test [1] was 2%; in test [4], 85% (active). For the same molecule, the values for the inhibition in test [2] and in test [3] were 13% and -3%, respectively. For the same molecule, the result in test [5], in test [6], in test [7] and in test [8] was inactive.
As to `CC(C)n1ncc2c3c(N)nc(N)nc3ccc21`, the results for the growth inhibition in test [1] and in test [4] were 6% and 98% (active), respectively. For the same molecule, the inhibition was 64% (active) in test [2] and -3% in test [3]. Besides, the outcome in test [5], in test [6], in test [7] and in test [8] was inactive.
For the molecule `CCN(CC)CCN(Cc1ccc(-c2ccc(C(F)(F)F)cc2)cc1)C(=O)Cn1c(CCc2cccc(F)c2F)nc(=O)c2cc(F)c(F)cc21`, the growth inhibition was 56% (active) in test [1] and 100% (active) in test [4]. In addition, the inhibition was 41% in test [2] and -5% in test [3]. The result in test [5], in test [6], in test [7] and in test [8] was inactive.
Regarding `CCCc1c(C(=O)OCC)c2cc(O)ccc2n1-c1ccc(OC)cc1`, the values for the growth inhibition in test [1] and in test [4] were 99% (active) and 100% (active), respectively. For the same molecule, the results for the inhibition in test [2] and in test [3] were -2% and 0%, respectively. In addition, the outcome in test [5], in test [6], in test [7] and in test [8] was inactive.
Turning to `CN1CCCC1CCNC(=O)[C@H](CC1CCCCC1)NC(=O)c1ccc(O)c(-c2ccc(Cl)c(Cl)c2)c1` (stereo not given in full), the figures for the growth inhibition in test [1] and in test [4] were 35% and 98% (active), respectively. In addition, the inhibition in test [2] is 0%; in test [3], 3%. Besides, the result in test [5], in test [6], in test [7] and in test [8] was inactive.
Turning to `Cc1c(-c2cccc(C(C)(C)NCCCN3CCCCC3)c2)cnc(N)c1C`, the growth inhibition in test [1] is 2%; in test [4] it was 95% (active). For the same molecule, the values for the inhibition in test [2] and in test [3] were 5% and -1%, respectively. The result in test [5], in test [6], in test [7] and in test [8] was inactive.
As for `Cc1nnsc1C(=O)Nc1ccc(-c2cccc(-c3nc4ccc(C(F)(F)F)cc4[nH]3)c2)cc1`, the values for the growth inhibition in test [1] and in test [4] were 36% and 97% (active), respectively. For the same molecule, the inhibition in test [2] is 69% (active); in test [3] it was 2%. The result in test [5], in test [6], in test [7] and in test [8] was inactive.

For orientation: inhibition means the change of the read-out against control, counted positive when it falls.
